This is part of a sample that, as a whole, favours compounds with a hit. Of some 79,000 tested, about 15% had one in any assay. Values without a mark were called inactive. Calls of active or inactive are those of the source. No stated cut-off is given here; in the data, active means growth inhibition above about 70%; inactive means the rest.

Our source for the growth inhibition values is PubChem BioAssay (NCI).

A short description of assay [1]: NCI Yeast Anticancer Drug Screen. Data for the rad50 strain (AID 155).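 Further: 0% = growth of vehicle-only cultures of the same strain.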 Conditions: S. cerevisiae rad50 strain growth inhibition, hits give high values. In a few lines: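 Genetically altered yeast (DNA repair pathway); compound treatment; growth inhibition vs vehicle ctrl.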
A short description of assay [2]: NCI Yeast Anticancer Drug Screen. Data for the mec2-1 strain (AID 157). The note with it: S. cerevisiae mec2-1 strain, hits give high values. In a few lines:
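mec2-1 yeast strain, carrying an alteration in DNA damage repair or cell cycle control, was exposed to compounds; growth inhibition was measured relative to vehicle-treated controls.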

Assay [3] is described as follows: NCI Yeast Anticancer Drug Screen. Data for the sgs1 mgt1 strain (AID 161).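 Further: 0% = growth of cultures given vehicle only.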 The note with it: S. cerevisiae sgs1 mgt1 strain, hits give high values. An outline of the steps: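 This yeast growth screen uses a strain with defined DNA-repair lesions; compound-treated growth is compared with vehicle-treated growth.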
A short description of assay [4]: NCI Yeast Anticancer Drug Screen. Data for the cln2 rad14 strain (AID 165).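 Further: 0% = growth equal to vehicle treated cultures.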 Conditions: S. cerevisiae cln2 rad14 strain, hits give high values. An outline of the steps: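 Yeast carrying cln2 and rad14 alterations (cell cycle control and DNA damage repair) were exposed to compounds. Growth inhibition was measured against vehicle-treated controls.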
A short description of assay [5]: NCI Yeast Anticancer Drug Screen. Data for the bub3 strain (AID 167). The note with it: S. cerevisiae bub3 mutant strain, hits give high values. An outline of the steps:
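Yeast carrying a defined mutation is treated with each compound, and growth is compared with that of vehicle-exposed cells to give inhibition.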

The nature of assay [6]: NCI Yeast Anticancer Drug Screen. Data for the mlh1 rad18 strain (AID 175). Conditions: S. cerevisiae mlh1 rad18 strain growth inhibition, hits give high values. In a few lines: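 Growth inhibition of the yeast strain was measured after compound exposure and expressed relative to vehicle-treated controls. The strain carries defined defects in DNA damage repair.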
The mark [7] stands for this setting: at 5.0 µM (retest, dose inferred, filed as 0.5).
Setting [8] is: at 50.0 µM (retest, dose inferred, filed as 5.0).

With `CCOC(=O)Cc1csc2[n+]1C(=O)/C(=C/c1ccc(OC)c(OC)c1)S2`, the growth inhibition in assay [1] (setting [7]) is -11%; in assay [1] (setting [8]), 11%; in assay [1] (at 50.0 µM), 95.2% (active); in assay [2] (setting [7]), -14%; in assay [2] (setting [8]), 10%; in assay [2] (at 50.0 µM), 94.2% (active). Besides, the growth inhibition in assay [3] (setting [7]) is -11%; in assay [3] (setting [8]), 14%; in assay [3] (at 50.0 µM) it was 94.2% (active); in assay [4] (setting [7]) it was -1%; in assay [4] (setting [8]), 8%; in assay [4] (at 50.0 µM), 93% (active). Further, the growth inhibition in assay [5] (setting [7]) is -22%; in assay [5] (setting [8]), -2%; in assay [5] (at 50.0 µM), 95.7% (active); in assay [6] (setting [7]) it was -17%; in assay [6] (setting [8]), 17%; in assay [6] (at 50.0 µM) it was 93% (active).

Take `O=[N+]([O-])/C(C=Nc1ccccc1)=C/Nc1ccccc1`: the growth inhibition in assay [1] (setting [7]) is -17%; in assay [1] (setting [8]), 51%; in assay [1] (at 50.0 µM), 71.5% (active); in assay [2] (setting [7]), -10%; in assay [2] (setting [8]) it was 33%; in assay [2] (at 50.0 µM), 67.3%. In addition, the growth inhibition is 2% in assay [3] (setting [7]); 46% in assay [3] (setting [8]); 83.5% (active) in assay [3] (at 50.0 µM); -6% in assay [4] (setting [7]); 48% in assay [4] (setting [8]); 37.5% in assay [4] (at 50.0 µM). Moreover, the growth inhibition in assay [5] (setting [7]) is 16%; in assay [5] (setting [8]), 73% (active); in assay [5] (at 50.0 µM), 31.6%; in assay [6] (setting [7]) it was -15%; in assay [6] (setting [8]), 83% (active); in assay [6] (at 50.0 µM), 76.6% (active).

`CC(C)(C)c1cc(C(O)(C(F)(F)F)C(F)(F)F)c(Cl)c(C(O)(C(F)(F)F)C(F)(F)F)c1`: the growth inhibition in assay [1] (setting [7]) is 10%; in assay [1] (setting [8]), 99% (active); in assay [1] (at 50.0 µM), 99.5% (active); in assay [2] (setting [7]) it was 13%; in assay [2] (setting [8]) it was 98% (active); in assay [2] (at 50.0 µM), 99.7% (active). For the same molecule, the growth inhibition in assay [3] (setting [7]) is 11%; in assay [3] (setting [8]), 99% (active); in assay [3] (at 50.0 µM), 99.7% (active); in assay [4] (setting [7]) it was 24%; in assay [4] (setting [8]), 99% (active); in assay [4] (at 50.0 µM), 99% (active). Moreover, the growth inhibition was 14% in assay [5] (setting [7]); 99% (active) in assay [5] (setting [8]); 99.8% (active) in assay [5] (at 50.0 µM); 8% in assay [6] (setting [7]); 99% (active) in assay [6] (setting [8]); 99.5% (active) in assay [6] (at 50.0 µM).

Turning to `CSc1nnc(CCC(=O)Nc2c(C)cccc2C(C)(C)C)o1`, the growth inhibition is -5% in assay [1] (setting [7]); 1% in assay [1] (setting [8]); -2.5% in assay [1] (at 50.0 µM); 1% in assay [2] (setting [7]); 4% in assay [2] (setting [8]); 27.8% in assay [2] (at 50.0 µM). In addition, the growth inhibition in assay [3] (setting [7]) was -14%; in assay [3] (setting [8]), 25%; in assay [3] (at 50.0 µM) it was 10.9%; in assay [4] (setting [7]) it was 4%; in assay [4] (setting [8]), 7%; in assay [4] (at 50.0 µM), 49.6%. The growth inhibition in assay [5] (setting [7]) was 7%; in assay [5] (setting [8]), 7%; in assay [5] (at 50.0 µM), 0.65%; in assay [6] (setting [7]) it was -9%; in assay [6] (setting [8]), -3%; in assay [6] (at 50.0 µM), 1.65%.

With `COC(=O)/C(C#N)=C(/SC)N(C)C`, the growth inhibition in assay [1] (setting [7]) was 4%; in assay [1] (setting [8]), 7%; in assay [1] (at 50.0 µM) it was 4.35%; in assay [2] (setting [7]) it was 8%; in assay [2] (setting [8]), 15%; in assay [2] (at 50.0 µM) it was 4.1%. The growth inhibition was 2% in assay [3] (setting [7]); 10% in assay [3] (setting [8]); -10.3% in assay [3] (at 50.0 µM); 6% in assay [4] (setting [7]); 7% in assay [4] (setting [8]); 38.6% in assay [4] (at 50.0 µM). In addition, the growth inhibition in assay [5] (setting [7]) is 0%; in assay [5] (setting [8]), 7%; in assay [5] (at 50.0 µM), 2.55%; in assay [6] (setting [7]), 12%; in assay [6] (setting [8]), 11%; in assay [6] (at 50.0 µM), -10.3%.

Take `O=C1c2ccccc2C(=O)C2(C(c3ccccc3)c3ccccc3)N=NCC12` (configuration not stated): the growth inhibition is -5% in assay [1] (setting [7]); 15% in assay [1] (setting [8]); 4.15% in assay [1] (at 50.0 µM); -1% in assay [2] (setting [7]); -7% in assay [2] (setting [8]); 11.9% in assay [2] (at 50.0 µM). The growth inhibition in assay [3] (setting [7]) was 0%; in assay [3] (setting [8]), 18%; in assay [3] (at 50.0 µM), 7.95%; in assay [4] (setting [7]), 5%; in assay [4] (setting [8]) it was 5%; in assay [4] (at 50.0 µM), -7.15%. Moreover, the growth inhibition in assay [5] (setting [7]) was 27%; in assay [5] (setting [8]), 42%; in assay [5] (at 50.0 µM), 30.1%; in assay [6] (setting [7]), 13%; in assay [6] (setting [8]) it was 21%; in assay [6] (at 50.0 µM), 12.2%.

Turning to `CCN(CC)Cc1ccc(Nc2cc(C)nc(/N=C(\N)Nc3ccc(Cl)c(Cl)c3)n2)cc1`, the growth inhibition in assay [1] (setting [7]) is 66%; in assay [1] (setting [8]), 97% (active); in assay [1] (at 50.0 µM), 97.3% (active); in assay [2] (setting [7]), 55%; in assay [2] (setting [8]), 98% (active); in assay [2] (at 50.0 µM), 95.3% (active). Besides, the growth inhibition is 59% in assay [3] (setting [7]); 98% (active) in assay [3] (setting [8]); 98.1% (active) in assay [3] (at 50.0 µM); 11% in assay [4] (setting [7]); 97% (active) in assay [4] (setting [8]); 82.5% (active) in assay [4] (at 50.0 µM). The growth inhibition in assay [5] (setting [7]) was 7%; in assay [5] (setting [8]), 98% (active); in assay [5] (at 50.0 µM), 94.2% (active); in assay [6] (setting [7]) it was 55%; in assay [6] (setting [8]), 98% (active); in assay [6] (at 50.0 µM) it was 97.3% (active).

Turning to `C=C1OC(=O)C(=O)N1CC(=O)O`, the growth inhibition is -156% in assay [1] (setting [7]); -170% in assay [1] (setting [8]); -1.35% in assay [1] (at 50.0 µM); -50% in assay [2] (setting [7]); -54% in assay [2] (setting [8]); 5.4% in assay [2] (at 50.0 µM). Also, the growth inhibition in assay [3] (setting [7]) is -61%; in assay [3] (setting [8]), -70%; in assay [3] (at 50.0 µM), -5.5%; in assay [4] (setting [7]) it was -54%; in assay [4] (setting [8]) it was -69%; in assay [4] (at 50.0 µM), 44.9%. Further, the growth inhibition was -70% in assay [5] (setting [7]); -82% in assay [5] (setting [8]); -6.45% in assay [5] (at 50.0 µM); -139% in assay [6] (setting [7]); -119% in assay [6] (setting [8]); 4.05% in assay [6] (at 50.0 µM).

With `COc1ccc(OC)c2c1C=CC(Br)=CC2`, the growth inhibition in assay [1] (setting [7]) is 33%; in assay [1] (setting [8]), 33%; in assay [1] (at 50.0 µM), 55.1%; in assay [2] (setting [7]), 24%; in assay [2] (setting [8]), 24%; in assay [2] (at 50.0 µM) it was 27%. The growth inhibition was 26% in assay [3] (setting [7]); 26% in assay [3] (setting [8]); 45.5% in assay [3] (at 50.0 µM); 6% in assay [4] (setting [7]); 6% in assay [4] (setting [8]); 15.4% in assay [4] (at 50.0 µM). In addition, the growth inhibition was 19% in assay [5] (setting [7]); 19% in assay [5] (setting [8]); 40.8% in assay [5] (at 50.0 µM); 30% in assay [6] (setting [7]); 30% in assay [6] (setting [8]); 39.5% in assay [6] (at 50.0 µM).
